An excerpt weighted towards active compounds, which were near 1.9% of everything screened.
PKM2 act: PKM2 (human) enzyme activation; Potency, µM (top dose mostly 57.5 µM), usual class: activators; actives 0.34% (n = 260,000); purified PKM2, Kinase-Glo ATP luminescence, activation; response scale: 0% is enzyme alone, no compound; P14618; further: nearly all actives have a fitted effect of over 55% in size
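ATP formation by purified human PK-M2, quantified via coupled luciferase luminescence after 1 h at room temperature with 0.1 mM ADP and 0.5 mM PEP final.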
ClpP mod: qHTS Assay for Activators of ClpP | purified B. subtilis ClpP, FRET peptide cleavage, 20 min | Potency, µM (highest dose often 57.5 µM) | ATP-dependent Clp protease proteolytic subunit (Bacillus subtilis (strain 168)), P80244 | actives 1.9% (n = 340,000); active means well fitted falling curve with a large enough effect; inconclusive means small, poorly fitted or top-dose-only effect; inactive means no such curve, though single readings can be large or run the other way; further: the source files actives as falling curves though it sought activators and does not explain the sign; nearly all actives have a fitted effect of over 65% in size
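Buffer: 100 mM Tris/HCl pH8, 100 mM KCl, 0.05% low protease BSA, 2.5% glycerol, 0.01% Tween-20. ClpP 10 microg/mL final; 20 min RT; delta FRET normalized to ADEP and DMSO controls.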
IL2 activator: activates IL-2 in a cell-based reporter assay. activation, % (series mostly up to about 46 µM). actives 0.065% (n = 360,000). IL-2 activation reporter assay, cell-based qHTS; stimulated with anti-CD3/CD4/CD28 beads; in transgenic mouse T cells; in the data active means activation above about 50%; inconclusive means mostly about 30% to 49%
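Screening format: compound pinned onto unstimulated transgenic mouse T cells, 60 min incubation, then anti-CD3/anti-CD4/anti-CD28 bead stimulation for 18 hours at 37 degrees C, followed by EGFP and DsRed detection.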
USP2a block: blocks human ubiquitin-specific protease USP2a. USP2 core, Ub-CHOP2 coupled fluorogenic reporter, 485/531. O75604. actives 0.01% (n = 330,000). Potency, µM (top dose mostly 38.3 µM), hits mostly inhibitors
Target sequence (O75604 whole entry, looked up): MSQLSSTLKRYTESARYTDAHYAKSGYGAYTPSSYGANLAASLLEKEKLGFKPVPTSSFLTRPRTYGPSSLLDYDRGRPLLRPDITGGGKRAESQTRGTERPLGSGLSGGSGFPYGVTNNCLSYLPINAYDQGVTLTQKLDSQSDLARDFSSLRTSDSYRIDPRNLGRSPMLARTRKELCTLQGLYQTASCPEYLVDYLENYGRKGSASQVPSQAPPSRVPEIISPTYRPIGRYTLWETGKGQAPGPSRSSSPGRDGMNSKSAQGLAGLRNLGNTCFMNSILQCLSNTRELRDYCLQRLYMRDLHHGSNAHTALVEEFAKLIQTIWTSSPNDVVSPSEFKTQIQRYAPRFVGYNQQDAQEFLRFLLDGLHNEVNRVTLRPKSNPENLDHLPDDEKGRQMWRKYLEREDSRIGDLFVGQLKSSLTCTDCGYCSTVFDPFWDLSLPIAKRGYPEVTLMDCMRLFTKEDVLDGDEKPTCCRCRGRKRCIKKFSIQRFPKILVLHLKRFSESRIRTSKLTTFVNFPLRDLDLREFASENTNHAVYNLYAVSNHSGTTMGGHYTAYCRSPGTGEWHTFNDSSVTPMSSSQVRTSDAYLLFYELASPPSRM
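Deubiquitinase activity read as fluorescence (485/531 nm) after Ub-CHOP2 cleavage activates the enterokinase reporter on its substrate; USP2 core 10nM, Ub-CHOP2 and substrate 25nM each, 30min compound preincubation then 60min RT; data normalized to NEM, curves fitted.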
a7 integrin act: activators of alpha7 integrin expression for muscular dystrophy; alpha7betagal myoblasts, beta-gal FDG fluorescence, 48 h; Potency, µM (doses to about 38.3 µM), usual class: activators; actives 0.064% (n = 350,000); AID 624291; further: nearly all actives have a fitted effect of over 60% in size
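alpha7betagal+/- myoblasts (passage 13, 250/well) treated 48 h at 37C with compounds at 1:260 dilution of DMSO stock. Lysed, then beta-galactosidase activity read as FDG fluorescence (ex 480/em 540) after 30 min, with pre-read for autofluorescence.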
Pin1 inh: blocks the human prolyl isomerase Pin1; Q13526; Pin1 FP peptide displacement, HiFluor488, 10 min; Potency, µM (series often up to 115 µM), actives largely listed as inhibitors; actives 0.009% (n = 390,000); AID 504891; active means well fitted inhibition curve with a large enough effect in the polarisation, with a control signal flat, not every such curve was filed as active; inconclusive means small, poorly fitted or top-dose-only effect, or effect the other way, or a change in a side signal; inactive means no such curve, though single readings can be large or run the other way; the % refers to the polarisation
Numbers stand for hits; n = inactive; u = inconclusive; x = no result shown; ! = not active in a repeat; [ ] = another dose, or the depositor's remark. Unless noted, the call rests on the fitted dose curve; in most records, active means well fitted curve in the direction sought with a large enough effect; inconclusive means small, poorly fitted or top-dose-only effect, or another doubt; inactive means no such curve, though single readings can be large; an effect the other way counts as inactive or inconclusive.

SMILES	PKM2 act	ClpP mod	IL2 activator	USP2a block	a7 integrin act	Pin1 inh
CCCn1cc2c(c1-c1cccc(C)c1)c(=O)n(C)c(=O)n2C	n	14µM	n	n	n	n
CCOC(=O)C1CCN(c2ncc(-c3ccc4c(c3)OCCCO4)s2)CC1	x	x	x	x	x	n
COC(=O)C1=C[C@@H](C(=O)OC)C2C3=C(C(=O)[C@@]2(C)NC(=O)c2ccccc2)[C@H](c2ccccc2)n2c(=O)n(-c4ccccc4)c(=O)n2[C@@H]3C1 (stereo not given in full)	x	x	x	x	x	n
COc1ccc2oc(C(=O)OCC(=O)N(C)C3CCS(=O)(=O)C3)c(C)c2c1 (stereo not given)	x	10µM	n	n	n	n
CCOc1ccc(NC(=O)/C(C#N)=C/c2ccc(N3CCCC3)c(C)c2)cc1	n	n	270	u	n	u
O=C(Nc1cccc(-c2nc3ncccc3o2)c1)c1cc2ccccc2o1	n	n	n	n	n	n
CCc1ccc(NS(=O)(=O)c2c(-c3ccccc3)csc2C(=O)OC)cc1	x	n	x	x	x	u
COC(=O)c1[nH]c2cccc(OC)c2c1NC(=O)CCN1CCC(C)CC1	n	25µM	n	n	n	n
Oc1ccc(C2Nc3cccc4cccc(c34)N2)c(O)c1	n	32µM	n	n	n	u
COc1ccc(-c2noc3c2-c2nc(-c4ccccc4C)sc2CC3)cc1	x	25.1µM	n	x	n	n
CC(=O)Nc1ccc2nc(-c3ccccn3)[nH]c2c1	n	11.2µM	n	n	n	n
Cc1ccc2cc(C#N)c(NCCNC(=O)C3CCC3)nc2c1C	n	16µM	n	n	n	n
O=Cc1ccc(CS)cc1	x	n	x	x	x	x
O=S(=O)(c1ccc2c(c1)OCCO2)N1CCN(c2nc(-c3ccccc3)nc3ccccc23)CC1	x	u	x	x	x	n
O=[N+]([O-])c1ccccc1NCc1ccc(O)c2ncccc12	x	x	x	x	x	n
OC(COc1ccc(Cl)cc1)CN1C2=NCCCN2c2ccccc21 (stereo not given)	n	22µM	n	n	n	n
O=C(Nc1cccc2ccccc12)c1ccc([N+](=O)[O-])cc1	n[11.5 µM]	n	n	n	n	n
CCc1c(C2(O)CCCCC2)[nH]c2ncccc12	x	n	n	n	10µM	n
Oc1ccc(Oc2ccccc2F)c2cccnc12	x	x	x	x	x	n
COc1ccccc1N=Cc1c(C)c(C#N)c2[nH]c3ccccc3n2c1=O	n	x	125.8	n	n	u
CN(CC(=O)Nc1cccc(S(=O)(=O)N2CCCC2)c1)Cc1ccccc1	x	25µM	n	n	n	n
CCCCCOc1ccc(C2C(C(C)=O)=C(C)Nc3ncnn32)cc1OC (stereo not given)	n	11.2µM	n	n	n	n
CCc1ccc(NC(=O)COC(=O)c2ccccc2OCC(=O)N(C)C)cc1	x	n	x	x	x	x
Cc1ccc(CNC(=O)c2oc3c(c2C)-c2nn(Cc4ccc(Cl)cc4)cc2CC3)cc1	x	n	x	x	x	n
CC1=CC(C)(C)Nc2ccccc21	n	28µM!	n	n	n	n
SMILES	PKM2 act	ClpP mod	IL2 activator	USP2a block	a7 integrin act	Pin1 inh
O=C(O)CCC(=O)N1CCN(c2ccccn2)CC1	n	25.1µM	n	n	n	n
CC(=O)Nc1ccc2nc(-c3ccncc3)[nH]c2c1	n	25.1µM	n	n	n	n
COc1cc2[nH]c(=S)nc(NCc3ccccn3)c2cc1OC	n	x	n	n	n	u
O=c1oc2ccccc2cc1-c1nc2ccccc2o1	n	n	n	n	n	n
COCCN(CCOC)c1nc(C)nc2c1nc(-c1ccccc1)n2CCCN(C)C	n	x	x	x	x	x
CC(=O)c1cc(C(=O)NC2CCCc3c2cnn3-c2cc(C)cc(C)c2)[nH]n1 (stereo not given)	n	31.6µM	n	n	n	n
CN(C)c1ccc(/C=c2\[nH]c(=O)/c(=C\c3ccc(N(C)C)cc3)[nH]c2=O)cc1	x	n	x	x	x	x
O=C1c2ccccc2C(=O)N1c1cccc(=O)[nH]1	x	x	x	x	x	n
CC(C)c1ccc(NC(=O)CSc2nnc(-c3ccccc3)n2C)cc1	x	n	x	x	x	x
CCCn1c(C)nc2c(NCCN3CCOCC3)nc(C)nc21	n	x	x	x	x	x
Cc1nnc2c3ccccc3nc(Nc3ccccc3C(=O)O)n12	x	16µM	x	x	x	n
COc1cccc(OC)c1-c1cc(CCCc2cc(-c3c(OC)cccc3OC)nc3ccccc23)c2ccccc2n1	x	n	x	x	x	x
CCOc1ccc(N2CC(C(=O)Nc3ccc(S(=O)(=O)N4CCCC4)cc3)CC2=O)cc1 (stereo not given)	n	x	n	n	n	n
COc1cccc(OCc2cc(C3Nc4ccccc4C(=O)N3Cc3ccco3)ccc2OC)c1 (stereo not given)	7.94µM	u	n	n	n	n
COc1cc2c(cc1NCc1ccccn1)oc1ccccc12	n	28.2µM	n	n	n	n
CC#CCN1c2ccccc2[C@]23C[C@@H](C(=O)OC)N(S(=O)(=O)CCCC)C2=NC(C(=O)OC)=C(C(=O)OC)[C@H]13	n[11.5 µM]	x	x	x	x	x
O=C(CNC(=O)c1ccc2ccccc2c1)OC(C(=O)Nc1cc(C(F)(F)F)ccc1Cl)c1ccccc1 (stereo not given)	x	x	x	x	x	n
CN1CCN(C(=O)c2cc3c(ccc4ccccc43)oc2=O)CC1	n	12.6µM	n	n	n	n
Cc1ccccc1OCc1nc(-c2ccc(NC(=O)c3ccco3)cc2)no1	n	28.2µM	n	n	n	n
CC(=O)Nc1nonc1-c1nc2ccccc2n1CCC(C)C	n	u	n	n	11.2µM	n
O=C(OCC#CCNc1nnc(-c2cccc3ccccc23)o1)c1cccs1	x	x	x	n	x	x
Cc1c(C(=O)N(C)c2cccc(C(F)(F)F)c2)sc2nc3n(c(=O)c12)CCCCC3	x	n	x	x	x	u
Cc1nn(C)c(C)c1N1C(=O)c2cccc3c(N)ccc(c23)C1=O	n	n	n	u	n	u
O=S1(=O)C2CC3OC2(CC3c2ccc(F)cc2)CN1Cc1ccc(Cl)cc1 (stereo not given)	x	x	x	x	x	n
COc1ccccc1Nc1nc2c(C)cccc2cc1C#N	n	n	n	n	n	n
SMILES	PKM2 act	ClpP mod	IL2 activator	USP2a block	a7 integrin act	Pin1 inh
COc1ccc(C2=NN(S(C)(=O)=O)C(c3cn(-c4ccccc4)nc3-c3cccs3)C2)cc1 (stereo not given)	x	14µM	x	x	x	u
OC(CN1C2=NCCCN2c2ccccc21)c1ccc(Cl)cc1 (stereo not given)	n	n	n	n	n	n
CC(NC(=O)COC(=O)C1=NN(c2ccccc2)C(=O)CC1)c1ccccc1 (stereo not given)	x	n	n	n	n	n
Cc1cccc(C=Nc2ccc3c4c(cccc24)CC3)c1O	n	16µM	n	n	n	n
CCCn1c(-c2ccc(F)cc2)nc2c(NCCCN3CCCCC3C)nc(C)nc21 (stereo not given)	n	x	x	x	x	x
N#C/C(=C\c1cc(Br)c(O)c(Br)c1)c1nc2ccccc2c(=O)[nH]1	x	25µM	x	x	x	u
